Screening results: PubChem BioAssay, National Center for Advancing Translational Sciences (NCATS)
Giardia kill: kills Giardia lamblia | activity change, % at 7.66 µM, hits read low | Giardia lamblia trophozoite viability | AID 540267 | 0.15% of 340,000 active; in the data active = activity change below about -80%; inconclusive = between about -30% and that limit;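 note: parasites exposed to compound for two days anaerobically before the ATP read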
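Trophozoite viability was measured as ATP-dependent luminescence, read 15-30 min after reagent addition. Before that, parasites at 100 cells/well were exposed to compounds for 48 h, anaerobically, at 37 deg C.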
TDP1 block: blocks human tyrosyl-DNA phosphodiesterase 1. Potency, µM (highest dose often 130 µM), for the others: top-dose activity change, negative = inhibition, usual class: inhibitors. recombinant TDP1, AlphaScreen DNA substrate cleavage. AID 485290. 0.28% of 350,000 active; note: potency is the fitted concentration of half-maximal effect; nearly all actives have a fitted effect of over 40% in size
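Recombinant E. coli-expressed Tdp1 (1 nM) preincubated with compound 15 min at RT, then 5'-biotin/3'-phosphotyrosine-FITC DNA substrate (15 nM) added for 5 min. AlphaScreen beads (10 ug/ml) added, 10 min RT; tyrosine-FITC cleavage read as signal loss.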
TDP1 cell noCPT: qHTS for Inhibitors of human tyrosyl-DNA phosphodiesterase 1 (TDP1): qHTS in cells in absence of CPT | Potency, µM (titrated, usually from 46.2 µM), for the others: at the highest dose activity change, negative = growth inhibition, hits mostly inhibitors | DT40 Tdp1-/- hTDP1 cells, no CPT, ATP luminescence, 48 h | 15% of 420,000 active; note: potency is the fitted concentration of half-maximal effect; nearly all actives have a fitted effect of over 55% in size
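A cellular qHTS used chicken DT40 cells lacking endogenous Tdp1 but carrying stably transfected human TDP1. Compounds were applied without camptothecin, and cell growth kinetics were judged by ATP-dependent luminescence after ≥48 hr.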
ELG1 repair inh: ELG1-dependent DNA repair inhibition; HEK293T ELG1-luciferase reporter, luminescence, 16 h; DNA damage induced by 5-fluorouridine; Potency, µM (top dose mostly 46.1 µM), inactives show at the highest dose activity change, negative = inhibition, usual class: inhibitors; 2.3% of 330,000 active; note: potency is the fitted concentration of half-maximal effect; nearly all actives have a fitted effect of over 55% in size
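Step one: seed 2,000 cells per well. Step two: pin-transfer compound or DMSO alongside 5-fluorouridine. Step three: incubate 16 hr, 37 °C, 5% CO2. Step four: add ONE-Glo, wait 30 min, read luminescence.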
TDP1 cell CPT: DT40-hTDP1 cell growth loss with CPT; chicken DT40 Tdp1-/-;hTDP1 cells + 20 nM CPT, ATP luminescence, 48 h; Potency, µM (highest dose often 46.2 µM), without a hit: at the top dose activity change, negative = growth inhibition, hits mostly inhibitors; 12% of 420,000 active; note: potency is the fitted concentration of half-maximal effect; nearly all actives have a fitted effect of over 55% in size
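Chicken DT40 Tdp1-/- cells complemented with human TDP1, 400 cells/well, exposed to compounds plus 20 nM camptothecin for at least 48 h at 37 C; viability read as ATP content by CellTiter-Glo luminescence.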
IL1B secr inh: blocks inflammasome-driven IL-1 beta release. 4.7% of 360,000 active. activity change, % at 57.5 µM. THP-1 LPS/ATP IL-1B secretion, AlphaLISA, 16 h; stronger effect = lower value; in the data active = activity change below about -50%; inconclusive = mostly about -30% to -49%
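Secreted IL-1B measured by AlphaLISA bead assay after 16 h compound exposure of THP-1 cells; compounds (final up to 57.5 uM) added 1 h before LPS (250 ng/mL) and ATP (1.25 mM) stimulation; lower signal means less secretion.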
Starred values were filed as active, the others as inactive; ? = inconclusive; · = no result shown; ! = a repeat was not active; [ ] = dose if it differs, or a comment. In the library only some 19% were active in any assay of this set; here they are far more common. Unless noted, calls come from the whole dose curve; as a rule, active = well fitted curve in the direction sought with a large enough effect; inconclusive = small, poorly fitted or top-dose-only effect, or another doubt; inactive = no such curve, though single readings can be large; an effect the other way counts as inactive or inconclusive. % is set by controls: 0 for no effect and ±100 for the full control effect.

SMILES | Giardia kill | TDP1 block | TDP1 cell noCPT | ELG1 repair inh | TDP1 cell CPT | IL1B secr inh
CCN(CC)c1ncnc2c1ncn2[C@@H]1O[C@@H](COP(=O)(O)OP(=O)(O)C(Br)(Br)P(=O)(O)O)[C@H](O)[C@H]1O | · | -5% | -6% | · | -23% | ·
CC(=O)[C@H]1CC[C@H]2[C@@H]3CC[C@H]4C[C@](C)(O)CC[C@]4(C)[C@H]3CC[C@]12C | · | · | -16% | · | 6% | ·
CC(C)(C)c1ccc(C(=O)Nc2ccc3nc(SCC(=O)N4CCCC4)sc3c2)cc1 | · | 2% | 4.1µM* | · | 8.2µM* | ·
COC(=O)C1=C(c2ccc(OCc3ccccc3)cc2)C[C@@H]2CC[C@H]1N2C(=O)NCc1cccc(C(F)(F)F)c1 | -26 | 0% | 21µM* | ? | 21µM* | 0
CC1CCCC(C)N1/N=C/c1c[nH]c2ccc(Br)cc12 (stereo not given) | 17 | 3% | ? | -6% | ? | -93*
CN1CCC(c2c[nH]c3ccccc23)C1 (stereo not given) | 27 | · | ? | 11% | -12% | ?
O=C(COc1ccccc1Cl)N1CCN(CCc2ccncc2)CC1 | · | 5% | -19% | · | -10% | ·
C[N+]1([O-])[C@H]2CC[C@H]1CC(OC(=O)[C@@H](CO)c1ccccc1)C2 (stereo not given in full) | · | 2% | · | · | · | ·
Cc1ccc2c(c1Cl)NC(C(=O)O)C1CC(Sc3ccccc3[N+](=O)[O-])C(Cl)C21 (stereo not given) | -15 | 2% | 3% | -10% | -21% | 18
N[C@@H](Cn1cc(I)c(=O)[nH]c1=O)C(=O)O | · | -12%[56.1 µM] | -4% | · | 9% | ·
O=C(CCC1CCCN(Cc2cccc3c2OCO3)C1)NCc1ccc(F)c(F)c1 (stereo not given) | 2 | 5% | ? | -11% | ? | -16
CN(C(=O)Oc1ccc([N+](=O)[O-])cc1)c1ccccc1 | -5 | -1% | -6% | ? | 4% | -56*
O=C(c1c[nH]c2ccc(S(=O)(=O)N3CCC4(CC3)OCCO4)cc2c1=O)N1CCC2(CC1)OCCO2 | 14 | · | -2% | -9% | 7% | -18
CCCC1=Nc2cc(C(=O)NC3CCC(C)CC3)ccc2Sc2ccccc21 (stereo not given) | · | 0%[12.3 µM] | 4.1µM* | · | 6.5µM* | ·
CCC1C(c2cc(OC)c(OC)c(OC)c2)c2cc3c(cc2OC1N1CCCC1)OCO3 (stereo not given) | 11 | · | 4.1µM* | · | 5.2µM* | -18
CC(C)C[C@H]1C(=O)N2CCC[C@@H]2[C@@]2(O)O[C@](NC(=O)[C@@H]3C=C4c5cccc6[nH]cc(c56)C[C@@H]4N(C)C3)(C(C)C)C(=O)N12 | · | 15%[21 µM] | · | · | · | ·
CCC(C)(C)c1ccc(O)cc1 | -1 | 1% | ? | 5% | -14% | 6
NC(=O)O | · | 5% | · | · | · | ·
Cc1ccc(-c2cc(-c3ccccc3)cc(-c3ccccc3)[n+]2-c2ccccc2)cc1 | 13 | 1% | 0.92µM* | ? | 1.6µM* | -100*
CCC(NC(=O)OC(C)(C)C)C(=O)Oc1cc(C)cc2oc(=O)c3c(c12)CCC3 (stereo not given) | 4 | 2% | 12µM* | -16% | 21µM* | 26
Cc1cccn2c(=O)c(/C=C(\C#N)c3nc4ccccc4s3)c(Oc3ccc(F)cc3)nc12 | · | -8% | 21µM* | · | ? | ·
O=C(Cc1ccc(S(=O)(=O)N2CCCC2)s1)N1CCN(c2ccc(F)cc2)CC1 | 14 | · | ? | ? | ? | 0
